According to publication PMC7819943, “Rice protein-binding microarrays: a tool to detect cis-acting elements near promoter regions in rice”:
In all, about 68,000 sequences were measured (“fluorescence intensity (a.u.)”: median about 9,100, highest 2% from about 16,000 on). Many of the other results were omitted from the sample, so the highest values are more common in it than they were.

What follows are sequences tested against OsWRKY34 (Oryza sativa, UniProt Q0JBA9 1-250) (assay: protein-binding microarray (RPBM); PBS, 2% BSA, 51.3 ng/ul salmon testes DNA, 50 uM zinc acetate, 200 nM TF, 25 C, 1 h; high values mean tight binding). Settings: protein: recombinant; tags: N-terminal polyhistidine and DsRed monomer fusion (pET32a); label: CyDye5-dUTP incorporated in the synthesized complementary strand; 3' TTTTT single-stranded linker to array surface; dsDNA, one strand shown.
Chain of OsWRKY34 (Q0JBA9 entry or part of it): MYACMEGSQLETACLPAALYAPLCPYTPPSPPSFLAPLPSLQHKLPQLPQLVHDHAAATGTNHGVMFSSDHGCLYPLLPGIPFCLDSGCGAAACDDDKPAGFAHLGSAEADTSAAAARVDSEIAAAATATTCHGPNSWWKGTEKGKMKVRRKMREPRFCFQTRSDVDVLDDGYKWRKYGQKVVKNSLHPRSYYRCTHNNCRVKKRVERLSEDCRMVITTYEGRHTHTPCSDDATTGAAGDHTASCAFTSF
In short: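 Polyhistidine-tagged DsRed fusions of transcription factors, joined at the N-terminus, were expressed in E. coli BL21-CodonPlus and isolated on Ni–NTA. They were incubated at 200 nM for 1 h at 25 °C on a custom Agilent array, double-stranded and BSA-blocked, in PBS with 2% BSA, salmon testes DNA and 50 µM zinc acetate. The binding signal is per-feature fluorescence intensity (arbitrary units) read on an Axon 4000B scanner after washing.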

Sequence | binding signal
CGCACGGTTGTTCTCGCCATGATCCTCCTTGCCGCTGTCACGGAGTCACCTAGTGCAG | 8780 fluorescence intensity (a.u.)
GCTGGGTTTGTGGGTTTTCTCATAAGTTTAATCTCTATATCGGAGTCACCTAGTGCAG | 17400 fluorescence intensity (a.u.)
TGGGGTTTTCAGCTTGCCAATGCTGCATTATCTTCTTTTTCGGAGTCACCTAGTGCAG | 17200 fluorescence intensity (a.u.)
ACAACGCATTTCCATTTCTACTCTGCCCCTGGTAAATTACCGGAGTCACCTAGTGCAG | 12400 fluorescence intensity (a.u.)
GGGTGGGCGTGATGGAGTTGGGTCGGCCGGGGTGTCCGGTCGGAGTCACCTAGTGCAG | 14500 fluorescence intensity (a.u.)
CTCCGTTTTTTAATAGATGACGCCGTTGACTTTTTCTCACCGGAGTCACCTAGTGCAG | 27800 fluorescence intensity (a.u.)
CACGCACCGCCCATGCGTCCTTATCCACCCACCTCTCCACCGGAGTCACCTAGTGCAG | 8240 fluorescence intensity (a.u.)
AAGGGGATCGGAGATGCCGCTGGGCAAGTACTACTGCGACCGGAGTCACCTAGTGCAG | 29900 fluorescence intensity (a.u.)
ATCCTCCGCCGCCGCCTCACCTCCTCCGCCACCGCGCTCGCGGAGTCACCTAGTGCAG | 8270 fluorescence intensity (a.u.)
GTTCTATTGTACTGGTCAGTTCAGTGGACTCGGTTCTGTTCGGAGTCACCTAGTGCAG | 9260 fluorescence intensity (a.u.)
GATATTGGAGGTGCATCTGTTAGGGTTCGGGTTCTCTCTACGGAGTCACCTAGTGCAG | 16700 fluorescence intensity (a.u.)
GAGCTCGGCGAAATCGATCTGTGGGAGGGAGGGCGGCGAGCGGAGTCACCTAGTGCAG | 9110 fluorescence intensity (a.u.)
AAATTAACCACACTCGCGCCGCCATTCTCTTCTTCTTCTTCGGAGTCACCTAGTGCAG | 20600 fluorescence intensity (a.u.)
CTTATCCACCATCAATGTTCCTGACTTCAATTTTTCGTTGCGGAGTCACCTAGTGCAG | 10500 fluorescence intensity (a.u.)
TTCATATCTGCTTTTTCCTATATATGTGTGTGTGACTGCACGGAGTCACCTAGTGCAG | 9710 fluorescence intensity (a.u.)
CTCATTGTTGTTGTGTTGTTGCGTTTGGTTTGGTGTGCTCCGGAGTCACCTAGTGCAG | 8510 fluorescence intensity (a.u.)
GGCAATGCTTCACCGTCGCTTGCACCCCTTTCTCATGTGTCGGAGTCACCTAGTGCAG | 9790 fluorescence intensity (a.u.)
TATTTTAGTGCAAGGGGCGGGCGGGCGCGGTAGAAGTCAACGGAGTCACCTAGTGCAG | 18200 fluorescence intensity (a.u.)
AATATGTGGGTGATTTGTTGTAATGGAGTATGTGGTGGAGCGGAGTCACCTAGTGCAG | 10000 fluorescence intensity (a.u.)
TAGGGGTTAGTGTGCGAGCATGTGCTGTGTAATTTTTTAACGGAGTCACCTAGTGCAG | 10600 fluorescence intensity (a.u.)
TCAATTATTCAGGGTTTCTTCTGGTTCTTGTCTCGCCATGCGGAGTCACCTAGTGCAG | 8630 fluorescence intensity (a.u.)

Sequence | binding signal
CTCGGGAATTCGGGTGGTTTGGTTGGGTTTCGTGGAGAATCGGAGTCACCTAGTGCAG | 18700 fluorescence intensity (a.u.)
CCACCTCGTTTTATGTAAAACACTTAATCTTCAACTTCAGCGGAGTCACCTAGTGCAG | 8860 fluorescence intensity (a.u.)
TCCATCAGTTTTGTGAACTCTGTCTGTCACTCGCTCAGCACGGAGTCACCTAGTGCAG | 8940 fluorescence intensity (a.u.)
CGGGAGGAGGGAGGTTGTTTCGTCTGGGGTTTGATTGGGACGGAGTCACCTAGTGCAG | 18200 fluorescence intensity (a.u.)
GGCGGCGGCGGCAGGGGCGGCGGAGGGTTGGCGGCGGCGGCGGAGTCACCTAGTGCAG | 11000 fluorescence intensity (a.u.)
TCTCCCTCAGTTACTGCCTTGCTCCCCAACCCCAGGAGCACGGAGTCACCTAGTGCAG | 9230 fluorescence intensity (a.u.)
ATCGGAGACTGACTGAGTGAAGGTTGGTTGGTTCACACTTCGGAGTCACCTAGTGCAG | 8750 fluorescence intensity (a.u.)
TCATCTCATCTCTCTCGTTTTTATATGCACGTTTTTCAAACGGAGTCACCTAGTGCAG | 9530 fluorescence intensity (a.u.)
CGCCGCCGCTCCAGCTCCAGCCGCCCGTGCTCCCTCGCGGCGGAGTCACCTAGTGCAG | 8200 fluorescence intensity (a.u.)
GTCCGCATCGAGCCGCAGATCTTTCTCACCGCCACCGATGCGGAGTCACCTAGTGCAG | 8140 fluorescence intensity (a.u.)
AGGATCTTTATACACATAGCTACCACAATGGCTACAATTACGGAGTCACCTAGTGCAG | 8130 fluorescence intensity (a.u.)
GTTTGATCCATTACAGCTCCACATATATTGTGAAATCATTCGGAGTCACCTAGTGCAG | 10500 fluorescence intensity (a.u.)
CTCCATCCTAAAATGTTTGACGCCGTTGACTTTTTTAAATCGGAGTCACCTAGTGCAG | 24500 fluorescence intensity (a.u.)
TACACCGTCCCAACCGGCTTTGTTTGACTTGTCCGACCAGCGGAGTCACCTAGTGCAG | 8330 fluorescence intensity (a.u.)
CAGGCATGTCCAGTATAGGTGTTATTATATTTTATTATTACGGAGTCACCTAGTGCAG | 8910 fluorescence intensity (a.u.)
ACGCCATTGACTTTTTAGCAGATGTTTGACCGTTCGTTTTCGGAGTCACCTAGTGCAG | 20700 fluorescence intensity (a.u.)
CTTGCCGGCCTCCACCGCTAATGTTTGTGCACACAGAAAACGGAGTCACCTAGTGCAG | 8330 fluorescence intensity (a.u.)
TCTTAGTATCCTTGGTTGTTGGATTTTTAGTTTGCTTTATCGGAGTCACCTAGTGCAG | 9350 fluorescence intensity (a.u.)
AATAGATGACATTGTTGACTTATTCTTACATGTTTGCCCACGGAGTCACCTAGTGCAG | 9350 fluorescence intensity (a.u.)
TACACTAACCCTACCATCCCGTACACCACCGAAACCCTAACGGAGTCACCTAGTGCAG | 8330 fluorescence intensity (a.u.)
GGTTTGTTTGTCAACCTCGGGGTGGTTGGGTACTTGGGTTCGGAGTCACCTAGTGCAG | 11000 fluorescence intensity (a.u.)

Sequence | binding signal
TGCTTCTTGGACATCGCATCATATTTAAGCATGTTTTCCTCGGAGTCACCTAGTGCAG | 10500 fluorescence intensity (a.u.)
TTCGCCGTGTTACTGTAGCTCAAATCTCTAGCTTCCCCAACGGAGTCACCTAGTGCAG | 9240 fluorescence intensity (a.u.)
GCGGCCGGCCGAGGGGTGGGAGCCGTCCGATCGCGGCGCGCGGAGTCACCTAGTGCAG | 8550 fluorescence intensity (a.u.)
GCTAGTTGTAATATACACATAATTGTTGCTTCATTTCAACCGGAGTCACCTAGTGCAG | 9790 fluorescence intensity (a.u.)
CCCTTTCACATGTCACCTCTGACCCACAAACAAACCCTTTCGGAGTCACCTAGTGCAG | 8210 fluorescence intensity (a.u.)
TCGGATACGAGTTTGATTCTCATCCTCCTTCATTTATATTCGGAGTCACCTAGTGCAG | 8320 fluorescence intensity (a.u.)
TATTTTTTGGTTGTCCTTTGTTTTTTTAAAAAATATTTGTCGGAGTCACCTAGTGCAG | 8170 fluorescence intensity (a.u.)
ATATTTGATGCCGTTGACTTTTTAAAATATATTTGATCATCGGAGTCACCTAGTGCAG | 16400 fluorescence intensity (a.u.)
CTTGCTCTCCTCTCTCGTGCTCCATCGATCGATCGATCTCCGGAGTCACCTAGTGCAG | 9660 fluorescence intensity (a.u.)
AAACGTCAAAAGACTCAAAACCCAAAACCCGCGTGCTGACCGGAGTCACCTAGTGCAG | 8030 fluorescence intensity (a.u.)
TACTTATATTTACTTGCAGATCAGTTGCCTGCCAATACCGCGGAGTCACCTAGTGCAG | 8390 fluorescence intensity (a.u.)
GCCGTATCTTCTGCGTTGACCAGATCCTTCACTGTCACGCCGGAGTCACCTAGTGCAG | 19200 fluorescence intensity (a.u.)
TGTTTGACACCGTTGACTTTTTAGTCGTGTTTGACCATTCCGGAGTCACCTAGTGCAG | 24400 fluorescence intensity (a.u.)
AGCAGTTAACCCACCGTACAACAAAATCAATCAGTTTCTTCGGAGTCACCTAGTGCAG | 8270 fluorescence intensity (a.u.)
TTTAGCTTAACTTATTACGATTATGGCTGTGTTTAGTTTCCGGAGTCACCTAGTGCAG | 9160 fluorescence intensity (a.u.)
ACATTTTGACTTTTGCCAAAGTCAAACTGCTTTAAGTTTGCGGAGTCACCTAGTGCAG | 11900 fluorescence intensity (a.u.)
TTGGGTGGAGGATTTGGAATTTGACCGGTTGACTTAGGGTCGGAGTCACCTAGTGCAG | 11900 fluorescence intensity (a.u.)
TATTCTTTCTCACGTAACGATTTTTTTTCATCATTAAGTTCGGAGTCACCTAGTGCAG | 8230 fluorescence intensity (a.u.)
CGCACACCACCGCCTACGTAGTAGCTCTGATCGGCGCTGTCGGAGTCACCTAGTGCAG | 8250 fluorescence intensity (a.u.)
CACTTACACTTTCATTTTCGCTTCATGTAAAATAGTCAACCGGAGTCACCTAGTGCAG | 8980 fluorescence intensity (a.u.)
TCTCTTCTCTTTCTCTCCTCTCTTTTTGCCGCCGCTCGAGCGGAGTCACCTAGTGCAG | 8900 fluorescence intensity (a.u.)

Sequence | binding signal
CCTACACACGAAACCTCCGCGCCTCATCCGGGCTTCGCGACGGAGTCACCTAGTGCAG | 10600 fluorescence intensity (a.u.)
TCGTTACATGTTCTTTCATTCTCGTATTGCATTATCTGCTCGGAGTCACCTAGTGCAG | 9260 fluorescence intensity (a.u.)
ATTAACAGCCTAGCTAGCTAGTGATCAGTGTTGACCGTTGCGGAGTCACCTAGTGCAG | 8200 fluorescence intensity (a.u.)
TCGAGAGGTGGGGAGGGGAGGGGAGCAGAGGGCGGCATCGCGGAGTCACCTAGTGCAG | 18600 fluorescence intensity (a.u.)
CACTCGTTTTCAGATCATTTTCCATGGCGCCATGGCGCCTCGGAGTCACCTAGTGCAG | 8500 fluorescence intensity (a.u.)
GCTTCTTCCGTTGCAATTCCATTCTCCTCTCTCTCCTGCTCGGAGTCACCTAGTGCAG | 11400 fluorescence intensity (a.u.)
ACACTCAAACGACACTTCACGCATCTCTCCTGAAATCTTGCGGAGTCACCTAGTGCAG | 8780 fluorescence intensity (a.u.)
TTCCTTTTTTTACGTGGCAACAGTTAGGGGTGGGCATTCGCGGAGTCACCTAGTGCAG | 18400 fluorescence intensity (a.u.)
TGTGGTGCGTCTCCTCGTGCAGTTTTTGCCCTTGATTTGACGGAGTCACCTAGTGCAG | 11800 fluorescence intensity (a.u.)
CCTCGCTCCTCCTCGTCGCAGATCGATCTCAAACCTTCAGCGGAGTCACCTAGTGCAG | 8730 fluorescence intensity (a.u.)
TAAGACGAATGGTCAAATATGTGCTAAAAAGTCAACGGTGCGGAGTCACCTAGTGCAG | 13100 fluorescence intensity (a.u.)
TGCCAATGCCAGGGTTTTCGTCGGTTTTACATAAATTAACCGGAGTCACCTAGTGCAG | 8500 fluorescence intensity (a.u.)
TAGATAACGTCATTGACTTTTTCTCACATATTTGACCATTCGGAGTCACCTAGTGCAG | 12400 fluorescence intensity (a.u.)
AGTACTACTACTACTACATACAGCTGCCTTTGCTTAGCTCCGGAGTCACCTAGTGCAG | 9580 fluorescence intensity (a.u.)
CGCCGCCGCCGCCGCCGCCGCGCTCGCTCGCTCGCTTCTTCGGAGTCACCTAGTGCAG | 10200 fluorescence intensity (a.u.)
TCCTTTTGCTTTCTTTCTTTTGTGTTTTTCAAATTTCTACCGGAGTCACCTAGTGCAG | 9810 fluorescence intensity (a.u.)
AGCGAGCGACGGGCGGGGCGGAGCGGGGCGGGGCTGCATTCGGAGTCACCTAGTGCAG | 16700 fluorescence intensity (a.u.)
GTAATGGCATATTTGCAATTATCCCTTTGTTTATTTATTTCGGAGTCACCTAGTGCAG | 8510 fluorescence intensity (a.u.)
GAGGTGGTGGAGGAGGAGGCCAGGGGTTCGTTGGCGGCGGCGGAGTCACCTAGTGCAG | 8840 fluorescence intensity (a.u.)
CCACTTTAGATCCCAAATTATATATGGTCGAGTTCTTTTCCGGAGTCACCTAGTGCAG | 9470 fluorescence intensity (a.u.)
AATCTACAAGATATATAACTAGATGTGTGGTGGGTTGAAACGGAGTCACCTAGTGCAG | 8280 fluorescence intensity (a.u.)
